Hit rate of the full screen: of about 16,000 compounds, about 2,600 (16%) were called active. Another 20% or so got no clear call; they are omitted. Calls come from the whole dose curve; as a rule, active = well fitted curve in the direction sought with a large enough effect; inconclusive = small, poorly fitted or top-dose-only effect, or effect the other way; inactive = no such curve, though single readings can be large or run the other way. The list is a sample of the results. Peptide text beside a SMILES is read from it. * marks the point of attachment. Boc = CC(C)(C)OC(=O)*
% is set by controls: 0 for no effect and ±100 for the full control effect.

The target in the assay is Cytochrome P450 2D6 (Homo sapiens) (UniProt P10635). The experiment in a line: Cytochrome panel assay with activity outcomes. The note with it: recombinant CYP, pro-luciferin dealkylation, luminescence, p450-cyp2d6; series mostly up to 57.1 µM.
Chain of Cytochrome P450 2D6 (Homo sapiens) (P10635 whole entry, looked up): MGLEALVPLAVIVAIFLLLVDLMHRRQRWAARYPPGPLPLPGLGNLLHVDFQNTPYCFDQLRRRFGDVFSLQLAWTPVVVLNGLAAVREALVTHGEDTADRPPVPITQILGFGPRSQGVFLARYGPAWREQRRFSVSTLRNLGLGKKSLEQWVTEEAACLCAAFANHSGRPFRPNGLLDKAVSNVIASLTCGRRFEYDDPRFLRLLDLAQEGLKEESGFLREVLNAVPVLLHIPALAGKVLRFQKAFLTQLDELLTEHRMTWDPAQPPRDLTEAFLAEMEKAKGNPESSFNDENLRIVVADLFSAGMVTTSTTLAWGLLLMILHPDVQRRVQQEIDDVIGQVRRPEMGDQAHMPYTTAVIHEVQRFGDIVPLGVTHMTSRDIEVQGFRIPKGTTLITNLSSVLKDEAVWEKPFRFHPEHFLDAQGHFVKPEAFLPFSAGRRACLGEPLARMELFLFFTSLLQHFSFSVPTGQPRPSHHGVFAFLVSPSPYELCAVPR
By AC50 is commonly meant the concentration at which the activity in the assay is half-maximal. `CCc1ccc(N2CC(C)Cn3c2nc2c3c(=O)n(CCN3CCOCC3)c(=O)n2C)cc1` (stereo not drawn): the AC50 result was “inactive”.
The same measure, in the same setting: the value for `CCOc1cc(/C=N/NC(=O)c2cc(C)[nH]n2)ccc1OC(=O)c1ccc([N+](=O)[O-])cc1` was “inactive”.
On the same count and under the same terms, the value for `CCN(CC)c1ccc2c(Cl)cc(=O)oc2c1` was 12600 nM (active).
As for `Cc1cc(C)c(S(C)(=O)=O)c(Oc2ccc(F)cc2)n1`, the AC50 result was “inactive”.
On the same count and under the same terms, the value for `S=C(S)NCCCn1ccnc1` was 794 nM (active).
The same measure, in the same setting: the value for `Cc1cccc(Nc2ccncc2S(=O)(=O)NC(=O)NC(C)C)c1` was “inactive”.
The same measure, in the same setting: for `O=C(CCN1C(=O)c2ccccc2C1=O)Oc1ccc2ccccc2c1` the value was “inactive”; for `CN1CCN(c2nc(-c3cccnc3)nc3ccccc23)CC1`, 10000 nM (active).
In the case of `CCn1c(C)[n+](CCCS(=O)(=O)[O-])c2cc(Cl)c(Cl)cc21`, the AC50 result was “inactive”.
As to `CCOC(=O)C(C)Sc1nnc(CNC(=O)c2ccc(OC)cc2)n1C1CCCCC1` (stereo not drawn), the AC50 result is “inactive”.
For the compound `O=C(Oc1oc(-c2ccco2)nc1C=Nc1ccc(Cl)cc1)c1ccco1`, the AC50 entry is “inactive”.
Same read-out and setting: for `CCOC(=O)c1c(C)nc2sc3c(=O)n(-c4ccc(OC)cc4)nnc3c2c1-c1ccc(OC)cc1` the value was “inactive”; for `CCC(=O)Nc1ccc(C(=O)CSc2nnc(-c3ccc(O)cc3)n2CC2CCCO2)cc1OC` (stereo not drawn), “inactive”; for `O=C1CC(c2cccs2)c2cc3c(cc2N1)OCO3` (stereo not drawn), 8910 nM (active).
Same read-out and setting: for `COc1ccc2c(=O)c(-c3ccccc3)c(C)oc2c1` the value was “inactive”; for `COc1ncc2ncc(=O)n(CCC#N)c2n1`, “inactive”; for `C#CCN(C)Cc1ccccc1`, “inactive”.
As for `CSc1ccc(NC(=O)NCCN2CCc3ccccc3C2)cc1`, the AC50 was 5010 nM (active).
The same measure, in the same setting: the value for `C[N+]1(CCOc2ccc([N+](=O)[O-])cc2)CCOCC1` was “inactive”; that for `COc1ccccc1CN1CC[C@@]2(CCCN(C(=O)c3ccco3)C2)C1` was 501 nM (active).
On the same count and under the same terms, for `Cc1ccc(CNC(=O)CCNS(=O)(=O)c2ccc3c(c2)c(=O)n(C)c(=O)n3C)cc1` the value was “inactive”; for `COCC(=O)N1CCC[C@@]2(CCN(Cc3ccc(C#N)cc3)C2)C1`, “inactive”; for `O=C(CN(C(=O)CSc1nc2ccccc2o1)c1cccc(F)c1)NC1CCCCC1`, 12600 nM (active).
Still for that read-out and setting: the value for `CCCn1c(N)[n+](CC(=O)c2ccco2)c2ccccc21` was 708 nM (active); that for `COc1ncc2nc(-c3cn(C)c4ccccc34)c(=O)n(C)c2n1` was “inactive”; that for `Cc1ccn2cc(CSc3ccccc3N)nc2c1` was 1260 nM (active).
For `Clc1ccc(CN2CCCN(Cc3ccc(Cl)cc3)C2c2cc3ccccc3c3ccccc23)cc1`, the AC50 is 200 nM (active).
Same read-out and setting: for `O=S(=O)(N/N=C\c1cn(-c2ccccc2)nc1-c1ccccc1)c1ccccc1` the value was 112 nM (active); for `O=C(CSc1nnc(-c2ccccn2)n1Cc1ccco1)Nc1ccc2c(c1)OCO2`, “inactive”.
On to `CC(C)CC(=O)Nc1ccc2c(c1)oc1ccccc12`, for which the AC50 entry is “inactive”.
The same measure, in the same setting: the value for `O=C(c1cc(C(F)(F)F)cc(C(F)(F)F)c1)N1CCC[C@@]2(CCN(c3ccccc3)C2)C1` was “inactive”.
In the case of `CC(C)(Oc1ccc(-c2cccc3ccccc23)cc1)C(=O)O`, the activity, negative = inhibition was 11.3% [at 11.4 µM] (inactive).
As to `Cn1cccc1C(=O)N1CCC2(CC1)CCN(c1ccc(-c3ccccc3)cc1)CC2`, the AC50 entry was “inactive”.
As to `COc1cccc(OC)c1/C(O)=C(\C#N)c1nc2ccccc2[nH]1`, the AC50 result was “inactive”.
Still for that read-out and setting: for `COc1ccccc1CC(=O)O/N=C(\N)c1cccc([N+](=O)[O-])c1` the value was “inactive”; for `COCCNC(=O)c1ccc2c(c1)nc(C)n2-c1cc(OC)c(OC)c(OC)c1`, “inactive”.
As for `Cc1n[nH]c(=O)[nH]c1=O`, the activity, negative = inhibition is -2.55% [at 25.6 µM] (inactive).
Consider `Clc1cccc(Oc2cnc3ccccc3n2)c1`, for which the AC50 entry is “inactive”.
The same measure, in the same setting: the value for `O=C(c1ccco1)N1CCC2(CCN(Cc3nccs3)CC2)CC1` was 1000 nM (active); that for `Fc1cccc(Cl)c1CSc1ncn[nH]1` was “inactive”; that for `CCOC(=O)N1CCN(C(=O)c2ccc3c(=O)n(-c4ccc(OC)cc4)c(=S)[nH]c3c2)CC1` was “inactive”.
For the compound `O=c1[nH]c2ccccc2n1CCCN1CCN(C(c2ccccc2)c2ccccc2)CC1`, the AC50 was 794 nM (active).
As to `N=C(N)C(N=Nc1ccccc1)C(=N)N` (stereo not drawn), the activity, negative = inhibition is -0.561% [at 11.4 µM] (inactive).
Consider `Cc1c(-c2ccc(O)cc2)nn(-c2ccc(O)cc2)c1-c1ccc(OCCN2CCCCC2)cc1`, for which the AC50 entry was “inactive”.
On the same count and under the same terms, the value for `O=C(c1ccc(-c2nnc(Nc3ccccc3)c3ccccc23)cc1)N1C[C@H]2C[C@H](C1)c1cccc(=O)n1C2` was “inactive”; that for `c1ccc(CSc2nnc([C@@H]3CCCN3)o2)cc1` was “inactive”.
On the same count and under the same terms, the value for `Cc1ccc(Sc2ccc(NC(=O)c3ccc(S(C)(=O)=O)cc3Cl)cc2)cc1` was “inactive”; that for `O=C(Nc1cccc(-c2cn3cccnc3n2)c1)c1ccco1` was “inactive”.
The same measure, in the same setting: for `O=C(c1ccncc1)N1CCC2(CCCN(Cc3ccccc3)C2)CC1` the value was “inactive”; for `Cc1ccccc1OCC(=O)OC1CCN(C)CC1`, “inactive”; for `CCC(CC)C(=O)Nc1cccc(C(=O)Nc2ccc(OC)cc2[N+](=O)[O-])c1`, “inactive”.
For `NC(=O)c1cc[n+](CC2=C(C(=O)[O-])N3C(=O)[C@@H](NC(=O)Cc4cccs4)[C@@H]3SC2)cc1`, the activity, negative = inhibition was -1.02% [at 25.6 µM] (inactive).
As for `CSc1nc(Cl)cc(N(CCO)CCO)n1`, the AC50 entry is “inactive”.
The same measure, in the same setting: for `COC(=O)[C@H]1C[C@@H]1[C@H](NC(=O)Oc1ccc(F)cc1)c1ccccc1` the value was “inactive”.
Same read-out and setting: for `CCN(CC)S(=O)(=O)c1cc(C(=O)Nc2ccncc2)ccc1Cl` the value was 2240 nM (active).
Consider `Cc1ccc(CNc2nc(N)c([N+](=O)[O-])c(Nc3ccc(F)cc3)n2)cc1`, for which the AC50 entry was “inactive”.
Same read-out and setting: for `CCN(c1ccccc1)c1cc(NC)[n+](C)c(C)n1` the value was 3980 nM (active); for `Cc1noc(C)c1-c1nc(NC2CCNCC2)c2ccccc2n1`, “inactive”.
Same read-out and setting: for `COc1ccc(NC(=O)N2CCCC3(CCN(C(=O)c4ccco4)CC3)C2)cc1` the value was “inactive”; for `CCOc1cc(CNCCc2ccc(S(N)(=O)=O)cc2)ccc1OCc1ccc(Cl)cc1`, 8910 nM (active); for `Cc1ccccc1CS(=O)(=O)CCC(=O)NCCCN1CCN(c2ccccc2F)CC1`, 3550 nM (active).
Same read-out and setting: the value for `CC[C@]1(O)C[C@@H]2CN(CCc3c([nH]c4ccccc34)[C@](C(=O)OC)(c3cc4c(cc3OC)N(C)[C@H]3[C@](O)(C(=O)OC)[C@@H](C(=O)OC)[C@@]5(CC)C=CCN6CC[C@@]43[C@@H]65)C2)C1` was “inactive”.
For `COC(=O)N1CCC2(CCCN(C(=O)Nc3cccc(F)c3)C2)CC1`, the AC50 result was “inactive”.
Same read-out and setting: the value for `Cc1nc2c(ccc3nc(NC(=O)c4ccc(S(=O)(=O)N(C)C)cc4)sc32)s1` was “inactive”.
With `COCCn1c(=O)c(-c2ccc(OC)cc2)nc2cnc(N3CCNCC3)nc21`, the AC50 entry is “inactive”.
On the same count and under the same terms, for `C=CCn1c(=O)c2c(nc(-c3ccc(S(=O)(=O)O)cc3)n2C)n(C)c1=O` the value was “inactive”; for `O=C(CSc1nc2ccccc2s1)N1c2ccccc2Sc2ccc(C(F)(F)F)cc21`, “inactive”; for `c1ccc(CNc2ccnc(-c3cccnc3)n2)cc1`, 1260 nM (active).
Take `COc1ccc2ccccc2c1/C=C\C(=O)c1ccccc1`: the activity, negative = inhibition was 7.33% [at 11.4 µM] (inactive).
`CC1=CC=CN2CC(O)CN=C12` (stereo not drawn): the AC50 result was “inactive”.
On the same count and under the same terms, for `Cn1c(=O)c2[nH]c(-c3ccc(S(=O)(=O)O)cc3)nc2n(C)c1=O` the value was “inactive”; for `CNC(=O)NC(=S)NC(=O)c1ccc(OC)cc1`, “inactive”; for `C[C@@](N)(C(=O)O)c1ccc(S(=O)(=O)O)cc1`, “inactive”.
On the same count and under the same terms, for `CCOC(=O)c1sc(NC(=O)CCCCCN2C(=O)c3cccc4cccc(c34)C2=O)nc1C` the value was “inactive”.
Still for that read-out and setting: for `CCOC(=O)Oc1c(OC)cc(C(=O)O[C@H]2C[C@H]3CN4CCc5c([nH]c6cc(OC)ccc56)[C@@H]4C[C@H]3[C@@H](C(=O)OC)[C@@H]2OC)cc1OC` the value was “inactive”; for `Cc1ccc(-c2cc(-c3nnc(SCC(=O)NC(C)C(C)C)n3N)c3ccccc3n2)cc1` (stereo not drawn), “inactive”; for `CCSc1ncc(/C=N/Nc2ccc(F)cc2)n1C`, 631 nM (active).
In the case of `O=C(Oc1ccccc1)N1CCC2(CC1)CN(c1ccccc1)C2`, the AC50 entry was “inactive”.
On to `Cc1cc(N)n(-c2ccccc2)n1`, for which the AC50 result is “inactive”.
Same read-out and setting: for `Cc1cc(C(=O)N/N=C/c2cccc([N+](=O)[O-])c2)c(C)o1` the value was “inactive”; for `N[C@H](CCC(=O)NCC(=O)O)C(=O)O`, “inactive”.
On the same count and under the same terms, for `CC1=CC(=O)C=CC1(C)C(Cl)(Cl)Cl` (stereo not drawn) the value was “inactive”; for `CN1CCN(c2ncc3nc(-c4cn(C)c5ccccc45)c(=O)n(CCc4ccccc4)c3n2)CC1`, “inactive”.
As to `O=C1[C@H]2[C@H]3[C@H](O)[C@H](O)C/C(=N/OC[C@@H](O)COCc4ccco4)[C@H]3CC[C@@H]2C(=O)N1C1CCCCC1`, the activity, negative = inhibition is 2.44% [at 11.4 µM] (inactive).
For the compound `O=C(O)c1cc(C(=O)O)nc(C(=O)O)c1`, the activity, negative = inhibition is 0.571% [at 11.4 µM] (inactive).
On to `Cc1nn(S(=O)(=O)c2cccs2)c(C)c1Sc1ccc([N+](=O)[O-])cc1`, for which the AC50 is 2240 nM (active).
Still for that read-out and setting: for `COC(=O)CN1C(=O)S/C(=C/c2ccc(N3CCCCC3)o2)C1=O` the value was “inactive”; for `NCCCC(=O)O`, “inactive”.
Regarding `O=C(Nn1cc(C(=O)N2CCN(c3ccccc3F)CC2)c2ccccc2c1=O)c1cnccn1`, the AC50 result is “inactive”.
For the compound `CCOc1ccc(-n2c(=O)[nH]cc(C(=O)N3CCCc4ccccc43)c2=O)cc1`, the AC50 entry was “inactive”.
Still for that read-out and setting: the value for `CC(C)C(NC(=O)OC(C)(C)C)C(=O)N1CCCC1C(=O)NC(Cc1ccccc1)C(N)=O` (stereo not drawn) (Boc-Val-Pro-Phe-NH2; configuration not given here) was “inactive”.
As to `Cc1ccc(C(=O)/C=C2\NCC(C)NC2=O)cc1` (stereo not drawn), the AC50 entry was “inactive”.
Turning to `COc1ccc(C(=O)N2CCC3(CC2)CN(C(=O)Nc2ccccc2)C3)cc1`, the AC50 entry is “inactive”.
As for `CC1CN(C(=O)c2cc3c(s2)CCC3)CC(C)O1` (stereo not drawn), the AC50 result was “inactive”.
Still for that read-out and setting: for `O=C(COC(=O)c1cnccn1)NCc1ccccc1` the value was “inactive”; for `COc1cccc(Cn2c(=O)c(-c3cccc(C#N)c3)nc3cnc(OC)nc32)c1`, “inactive”; for `O=C(Nc1cccc([N+](=O)[O-])c1)c1ccc(CSc2ccccc2)cc1`, “inactive”.
Still for that read-out and setting: the value for `FC(F)(F)c1cnc(N2CCC(=NOCc3ccc(Cl)cc3)CC2)c(Cl)c1` was “inactive”; that for `Cc1ccc(/C=N/n2cnnc2)s1` was “inactive”.
The same measure, in the same setting: the value for `Cc1cc(NC(=O)c2ccccc2Cl)no1` was “inactive”; that for `O=C(c1ccco1)N1CCC2(CCN(Cc3ccccc3)CC2)CC1` was 3980 nM (active); that for `Cc1ccccc1C(=O)c1cccn1CC(=O)NCc1ccco1` was “inactive”.
On to `COc1ccc(Br)cc1/C=C/C(=O)Nc1c(C)cccc1C`, for which the AC50 result was “inactive”.

The record behind these values is PubChem BioAssay AID1851 (National Center for Advancing Translational Sciences (NCATS), 2009).
